Sampled rows, rich in hits. Any-hit rate of the full collection: about 17%.
ATXN viability = cell viability loss in ATXN counter-screen | Potency, µM (highest dose often 56.7 µM), usual class: cytotoxic | AID 651635 | actives 0.49% (n = 400,000) | S2 cells (HEK-293 line with an ATXN2-luciferase reporter) viability, CellTiter-Fluor protease fluorescence, 24 h; also: nearly all actives have a fitted effect of over 40% in size
DT40 TDP1 no CPT = qHTS for Inhibitors of human tyrosyl-DNA phosphodiesterase 1 (TDP1): qHTS in cells in absence of CPT. DT40 Tdp1-/- hTDP1 cells, no CPT, ATP luminescence, 48 h. Potency, µM (highest dose often 46.2 µM), actives largely listed as inhibitors. actives 15% (n = 420,000); also: nearly all actives have a fitted effect of over 55% in size
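DT40 Tdp1-/-;hTDP1 cells, no CPT (DMSO vehicle only), 400 cells/well; compounds pin-transferred; ≥48 hr, 37 °C; CellTiter-Glo 30 min RT dark, luminescence read.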
ATXN2 expr inh = ATXN2 expression inhibition; HEK-293 ATXN2-luciferase reporter, luminescence, 24 h; AID 1745845; actives 0.72% (n = 360,000); Potency, µM (top dose mostly 57 µM), actives largely listed as inhibitors; also: nearly all actives have a fitted effect of over 55% in size
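qHTS (up to 57 uM final) was run with 24 h compound exposure of reporter cells at 37 °C. Each well was multiplexed: SteadyGlo luminescence measured ATXN2-luciferase expression after a fluorogenic Gly-Phe-AFC viability readout (25 uM final).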
HepG2 tox = counter-screen for TGF-b inhibitors: cytotoxicity in HepG2 cells; HepG2 CAGA-GFP viability, ATP luminescence, 18 h; Potency, µM (titrated, usually from 46.1 µM), actives largely listed as cytotoxic; actives 0.76% (n = 410,000)
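HepG2 CAGA-GFP cells (1000/well, DMEM with 1% FBS) received compound, then TGF-beta at 500 pg/mL final, and were incubated 18 hours at 37 degrees C. Viability was read by CellTiter-Glo luminescence. Media-only wells were set as complete cell-killing and DMSO as no toxicity.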
DT40 TDP1 CPT = DT40-hTDP1 cell growth loss with CPT. AID 686979. actives 12% (n = 420,000). Potency, µM (titrated, usually from 46.2 µM), actives largely listed as inhibitors. chicken DT40 Tdp1-/-;hTDP1 cells + 20 nM CPT, ATP luminescence, 48 h; also: nearly all actives have a fitted effect of over 55% in size
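Chicken DT40 Tdp1-/- cells complemented with human TDP1, 400 cells/well, exposed to compounds plus 20 nM camptothecin for at least 48 h at 37 C; viability read as ATP content by CellTiter-Glo luminescence.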
TGFb inhibitor = TGF-b pathway inhibition; actives 1.2% (n = 410,000); AID 588855; Potency, µM (series often up to 46.1 µM), most hits filed as inhibitors; HepG2 CAGA-GFP TGF-b/SMAD3 reporter, GFP fluorescence, 18 h; TGF-beta stimulated, 500 pg/mL final; also: nearly all actives have a fitted effect of over 65% in size
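Using HEPG2 CAGA-GFP reporter cells at 1000 cells/well, we pinned test compounds, stimulated with recombinant TGF-beta (500 pg/mL final) and measured total well GFP after 18 h.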
Of the large screens only hits and unclear results are named; the others gave an inactive call. Calls follow the shape of the dose curve; as a rule, active = well fitted curve in the direction sought with a large enough effect; inconclusive = small, poorly fitted or top-dose-only effect, or another doubt; inactive = no such curve, though single readings can be large; an effect the other way counts as inactive or inconclusive.

Cc1cc(-c2ccc(C(C)C)c(S(=O)(=O)N3CCN(c4ccccc4)CC3)c2)on1	DT40 TDP1 no CPT 2.1µM, DT40 TDP1 CPT 2.6µM
Cn1cc(S(=O)(=O)Nc2ccc3c(c2)OCCO3)cn1	none
COc1ccccc1N(CC(O)COc1c(C)cc(C)cc1C)S(=O)(=O)c1ccccc1 (stereo unspecified)	ATXN viability inconclusive, DT40 TDP1 no CPT inconclusive, DT40 TDP1 CPT inconclusive, TGFb inhibitor 13µM
Cc1ccc(NC(=O)COc2ccccc2)c(NC(=O)c2ccccc2C)c1	DT40 TDP1 no CPT 21µM, DT40 TDP1 CPT inconclusive
O=c1c(S(=O)(=O)c2ccccc2)cn(Cc2cccc(F)c2)c2cc(N3CCOCC3)c(F)cc12	DT40 TDP1 no CPT 23.1µM, DT40 TDP1 CPT inconclusive (no result: ATXN viability, ATXN2 expr inh)
CCN1CCN(c2nc3c(C)cccn3c(=O)c2/C=C(\C#N)C(=O)NCCCOC)CC1	none
COC(=O)C1CSC(C(=O)OC)N1C(=O)CN1CCN(c2ccccc2)CC1 (stereo unspecified)	none
O=C(NCCC1=CCCCC1)C(=O)NCC1OCCCN1S(=O)(=O)c1ccccc1 (stereo unspecified)	DT40 TDP1 no CPT inconclusive
COc1ccc2c(c1)CCc1cnc(-n3ncc(C(=O)NCc4cc(C)no4)c3C3CC3)nc1-2	none (no result: ATXN2 expr inh, HepG2 tox, TGFb inhibitor)
Cc1ccc(/C(=C\CN2CCCC2)c2cccc(/C=C/C(=O)O)n2)cc1	none (no result: ATXN2 expr inh, HepG2 tox, TGFb inhibitor)
O=C(N/N=C/c1cc(Cl)ccc1O)C(=O)Nc1ccccc1OC(F)(F)C(F)F	DT40 TDP1 no CPT 1.84µM, ATXN2 expr inh 12.6µM, DT40 TDP1 CPT 2.06µM, TGFb inhibitor inconclusive
Cc1ccc(NC(=O)C(=Cc2ccc(C(=O)O)cc2)C(=O)Nc2ccc(C)cc2C)c(C)c1	ATXN viability inconclusive, DT40 TDP1 no CPT 2.91µM, HepG2 tox 10µM, DT40 TDP1 CPT 5.17µM, TGFb inhibitor 7.08µM (no result: ATXN2 expr inh)
CCNC(=O)NC(=O)COC(=O)c1ccccc1SCC(=O)NC(=O)NCC	DT40 TDP1 no CPT 15µM, DT40 TDP1 CPT 21µM
CCCn1c(=O)c(C(=O)N/N=C/c2ccc(F)cc2)c(O)c2ccccc21	DT40 TDP1 no CPT 5.2µM, DT40 TDP1 CPT 9.2µM
CC1Nc2ncnc(N3CCN(c4ccccc4)CC3)c2N(Cc2ccc(Cl)cc2)C1=O (stereo unspecified)	DT40 TDP1 no CPT 18µM, DT40 TDP1 CPT inconclusive
CC1=C(C#N)C(C)(C)C(C#N)=C(C)N1	DT40 TDP1 no CPT inconclusive, HepG2 tox 1.1µM (no result: ATXN2 expr inh)
COc1ccc(OC)c(CNC(=O)c2ccc(Sc3ccc(C)cc3)c(N)c2)c1	DT40 TDP1 no CPT 20.6µM, DT40 TDP1 CPT 23.1µM, TGFb inhibitor inconclusive (no result: ATXN viability, ATXN2 expr inh)
CCOCCCNC(=O)c1ccc2c(=O)n(Cc3ccc(OC)cc3)c(=O)[nH]c2c1	DT40 TDP1 no CPT inconclusive, DT40 TDP1 CPT inconclusive (no result: ATXN2 expr inh)
COC(=O)c1c(C(=O)OC)c(-c2ccc(C)cc2)n2c1CCC2	none
CC1CCCN(CC(=O)NC(=O)NC2CCCCC2)C1 (stereo unspecified)	none (no result: ATXN2 expr inh)
CCCCN=C1NN=C(c2ccc3c(c2)OCCO3)CS1	none
O=C(NC(=S)NCc1ccccc1)c1cccc([N+](=O)[O-])c1	DT40 TDP1 no CPT inconclusive, DT40 TDP1 CPT inconclusive (no result: ATXN2 expr inh)
O=C(COc1ncnc2sccc12)NC1CCCc2ccccc21 (stereo unspecified)	none
OC(c1ccc(CN2CCCCC2)cc1)c1ncc(-c2ccccc2F)[nH]1 (stereo unspecified)	none
COC(=O)c1cc2occc2n1CC(=O)Nc1ccc(C(C)C)cc1	DT40 TDP1 CPT inconclusive
COc1ccc(CCCc2nnc(SCC(=O)Nc3ccccc3F)o2)cc1	none
O=C(c1ccc2c(c1)OCO2)C1CCCN(C(=O)C2CCOCC2)C1 (stereo unspecified)	none
CCN(CC(=O)Nc1cc(S(=O)(=O)N2CCCCC2)ccc1Cl)Cc1ccccc1	ATXN viability inconclusive, DT40 TDP1 no CPT 18µM, DT40 TDP1 CPT 16µM
CCCCC(=O)NC(=S)Nc1cccc(NC(=O)CC)c1	none
Cc1ccc(S(=O)(=O)C=CS(=O)(=O)c2ccc(C)cc2)cc1	ATXN viability inconclusive, DT40 TDP1 no CPT 0.73µM, DT40 TDP1 CPT 1µM, TGFb inhibitor inconclusive (no result: ATXN2 expr inh)
FC(F)(F)c1ccccc1/C=N/n1c(COc2ccccc2)n[nH]c1=S	TGFb inhibitor inconclusive
CC(=O)C(C)n1c(CN(C)Cc2ccccc2)nc2c1c(=O)n(C)c(=O)n2C (stereo unspecified)	DT40 TDP1 no CPT 8.2µM, DT40 TDP1 CPT 8.2µM
CN(CC(=O)Nc1cc(S(=O)(=O)N2CCCC2)ccc1Cl)Cc1cccs1	DT40 TDP1 no CPT 16µM, DT40 TDP1 CPT inconclusive, TGFb inhibitor inconclusive (no result: ATXN2 expr inh)
COc1ccccc1-c1nnc(C2CCN(S(=O)(=O)c3ccc(CC(C)C)cc3)CC2)o1	ATXN viability inconclusive, DT40 TDP1 no CPT inconclusive, DT40 TDP1 CPT inconclusive, TGFb inhibitor inconclusive
S=C(Nc1ccc(Br)cc1Cl)Nn1cnnc1	none
Cc1nn(Cc2ccc(Cl)cc2)c(C)c1NC(=O)c1cc(-c2ccco2)on1	ATXN viability inconclusive, DT40 TDP1 no CPT 23µM, ATXN2 expr inh inconclusive, DT40 TDP1 CPT 13µM
C/C(=N\NC(=S)Nc1ccccc1C)c1cc2ccccc2o1	DT40 TDP1 no CPT 5.17µM, DT40 TDP1 CPT 4.11µM, TGFb inhibitor inconclusive
COc1ccc(C(=O)c2sc3nc(C)cc(-c4cccs4)c3c2N)cc1OC	DT40 TDP1 no CPT 23.1µM, DT40 TDP1 CPT inconclusive (no result: ATXN viability)
Cc1ccc(C(=O)N2CCN(c3ccc(N4CCOCC4)nn3)CC2)cc1	none
COCc1c(C(=O)N2CCCCCC2)cnn1-c1nccc(-c2cccs2)n1	none (no result: ATXN2 expr inh, HepG2 tox, TGFb inhibitor)
CCC1CN(CCC(=O)N2CCN(c3ncccn3)CC2)Cc2cc(OC)ccc2O1 (stereo unspecified)	none (no result: ATXN2 expr inh, HepG2 tox, TGFb inhibitor)
Cc1ccc(C2CC(c3cccs3)=NN2S(=O)(=O)c2ccc(C)cc2)cc1 (stereo unspecified)	DT40 TDP1 no CPT 23µM, DT40 TDP1 CPT 21µM
Cc1ccc(NC(=O)CSc2nc3ccccc3n2CC(=O)N2CCC(C)CC2)cc1C	DT40 TDP1 no CPT 18µM, DT40 TDP1 CPT inconclusive
CSc1cccc(NC(=O)c2nnn(CC(=O)Nc3cc(C)cc(C)c3)c2N)c1	DT40 TDP1 no CPT 6.51µM, DT40 TDP1 CPT inconclusive
